Values joined by “and” are separate entries in the source; they are usually repeats but may differ in a detail not shown here. Equal entries are not always repeated. Active and inactive are the calls of the source.
Key:
[1] = A549 cell viability effects, profiling panel, calcein-AM fluorescence, 48 h, basal (AID 1162); details: higher = more signal
[2] = adipocyte viability effects, profiling panel, cell-based, 3T3-L1 adipocytes, calcein-AM fluorescence, 48 h, basal (AID 1163); details: 3T3-L1 adipocytes viability, higher = more signal
[3] = HepG2 cell viability effects, profiling panel, calcein-AM fluorescence, 48 h, basal (AID 1164); details: higher = more signal
[4] = MM1S cell viability effects, profiling panel, calcein-AM fluorescence, 48 h, basal (AID 1165); details: higher = more signal;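 further: viability of MM1S multiple myeloma cells under basal unstimulated conditions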
[5] = basal RPMI8226 viability, no added stimulus, profiling panel, cell-based, calcein-AM fluorescence, 48 h, PK04 Diversity Set (AID 1166); details: RPMI8226 myeloma viability, higher = more signal;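 further: cells grown under basal conditions without added stimulus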
[6] = basal HepG2 mitochondrial membrane potential changes, profiling panel, cell-based, JC-1 fluorescence, 24 h, 100 nL compound (AID 1167); details: higher = more signal
[7] = basal 3T3-L1 adipocyte mitochondrial potential changes, profiling panel, cell-based, JC-1 fluorescence, 3T3-L1 adipocytes, 24 h, 100 nL compound (AID 1168); details: JC-1 mitochondrial fluorescence, higher = more signal, called active from +8 up or from −8 down
[8] = basal RPMI8226 mitochondrial membrane potential changes, profiling panel, cell-based, JC-1 fluorescence, 24 h, 100 nL compound (AID 1169); details: RPMI8226 myeloma, JC-1 mitochondrial potential fluorescence, higher = more signal
[9] = basal MM1S mitochondrial membrane potential changes, profiling panel, cell-based, JC-1 fluorescence, 24 h, 100 nL compound (AID 1170); details: higher = more signal
[10] = A549 lung cancer cell viability effects, profiling panel, resazurin fluorescence, 24 h, PK04 Diversity Set (AID 1171); details: higher = more signal, called active from +8 up or from −8 down
Further: test concentration not given here.

Compound | z-score [1] | z-score [2] | z-score [3] | z-score [4] | z-score [5] | z-score [6] | z-score [7] | z-score [8] | z-score [9] | z-score [10]
COC(=O)C1=C(C)N(Cc2ccccc2)[C@]23O[C@](C(=O)OC)(C(=O)N2[C@@H]1c1ccccc1)[C@H]1C(=O)N(C)C(=O)[C@H]13 | 0.395 and 1.67 | 1.1 and 0.612 | 0.0623 and -0.164 | 0.639 and 0.0646 | -1.44 and 1.16 | 0.873 and 0.158 | 0.107 (inactive) and 1.13 (inactive) | -0.536 and 0.12 | 0.551 and -0.416 | -0.81 (inactive) and 0.0401 (inactive)
CCOC(=O)[C@H](CC(C)C)NC(=O)CCC1CC(OC(=O)NCc2cccc3ccccc23)CC2(CCCC(COC(=O)NCc3ccccc3)O2)O1 (stereo not given in full) | 0.531 | -0.172 | -0.435 | 0.184 | 0.0523 | 2.45 | 0.472 (inactive) | 0.0897 | -0.717 | 0.586 (inactive)
COc1ccc(COC(=O)NN=C2C[C@@H](O)[C@@H](O)[C@@H]3[C@@H]4C(=O)N(C(C)(C)C)C(=O)[C@@H]4CC[C@H]23)cc1 | 0.894 | 0.377 | 0.89 | -0.156 | 0.0186 | -0.206 | 1.14 (inactive) | 0.704 | -0.527 | -0.581 (inactive)
C=CCN(C(=O)C(c1cccs1)N(C(=O)/C=C\C(=O)O)c1c(Cl)cccc1CO)C(C)(C)C (stereo not given) | 0.422 and -0.237 | 0.0699 and -0.221 | -0.0685 and 0.369 | 0.221 and 0.0812 | -0.511 and -0.202 | -0.99 and -0.519 | 0.563 (inactive) and 0.497 (inactive) | -0.639 and -0.0626 | 0.923 and 0.231 | -0.493 (inactive) and -0.643 (inactive)
CC(CO)N1C(=O)[C@@H]2C3C(=O)OCCC=C[C@H]3OC23C=CCN(Cn2nnc4ccccc42)C(=O)[C@@H]13 (stereo not given in full) | -0.515 and 0.432 | -0.101 and 0.061 | -0.562 and -0.713 | 0.922 and -0.0987 | -0.28 and 0.0829 | -1.01 and -0.375 | -0.259 (inactive) and -1.12 (inactive) | 0.46 and -0.0108 | 0.198 and -0.363 | -0.116 (inactive) and 0.785 (inactive)
CC[C@@H]1C(Sc2ccccc2)C(C(=O)O)[C@H](c2ccc(C)cc2)N1S(=O)(=O)c1ccc(C)cc1 (stereo not given in full) | 0.0996 and 0.624 | -0.505 and 0.311 | 0.364 and 0.126 | 0.702 and 1.11 | -0.528 and -0.148 | -0.446 and 0.366 | 0.164 (inactive) and 0.619 (inactive) | 0.296 and -0.369 | -0.152 and -0.291 | -0.631 (inactive) and -1.02 (inactive)
CCN1C(=O)[C@H]2[C@H]3[C@H](O)[C@H](O)CC(=NOC)[C@@H]3CC[C@H]2C1=O | 0.357 | -0.344 | -0.0225 | -0.106 | 0.887 | 0.459 | 1.7 (inactive) | 0.0805 | -0.218 | -0.562 (inactive)
COC(=O)CC=C[C@@H](C)[C@@H](CO)NS(=O)(=O)c1ccc(C)cc1 | -0.188 and 0.816 | -0.466 and -0.0209 | -0.252 and 0.461 | -0.243 and 0.811 | -0.101 and 0.667 | -0.328 and 0.817 | -0.0819 (inactive) and -0.161 (inactive) | -0.827 and 0.601 | -0.0943 and -0.285 | 0.827 (inactive) and -0.832 (inactive)
C=CCN(C(=O)C(c1cccs1)N(CCOCCO)C(=O)/C=C\C(=O)O)C(C)(C)C (stereo not given) | 1.01 and 1.61 | -0.515 and -0.161 | 1.25 and 0.41 | 1.62 and 0.903 | 0.116 and 0.954 | 1.07 and 0.991 | 1.16 (inactive) and 0.0544 (inactive) | 0.28 and -0.0177 | 0.987 and 0.588 | 0.111 (inactive) and -0.422 (inactive)
O=C(NN=C1C[C@@H](O)[C@@H](O)[C@@H]2[C@@H]3C(=O)N(Cc4ccc5c(c4)OCO5)C(=O)[C@@H]3CC[C@H]12)OCc1ccccc1 | 0.356 | -0.263 | 0.339 | 0.172 | 0.102 | 1.3 | 0.415 (inactive) | 0.559 | -1.79 | -0.31 (inactive)
C[C@@H](c1ccccc1)N1C(=O)[C@H]2[C@H]3[C@H](O)[C@H](O)CC(=O)[C@@H]3CC[C@H]2C1=O | 0.0128 | 0.762 | 1.15 | 0.288 | -1.17 | 0.921 | 2.42 (inactive) | -0.438 | 1.65 | -0.1 (inactive)
CCCC[C@@H]1CN2[C@@H](CC[C@@H](C)[C@@H]2c2ccc(Br)cc2)C(=O)O1 | 0.761 and 1.06 | -0.857 and -0.567 | 0.537 and -0.336 | -1.1 and 0.516 | 0.309 and -0.616 | -0.48 and 0.127 | -0.136 (inactive) and -1.09 (inactive) | 0.266 and -0.0989 | 0.0213 and -0.396 | -0.335 (inactive) and -0.178 (inactive)
CC(C)=NO[C@@H](C)c1cc(-c2c(C)cc(C)cc2C)no1 | -0.846 | 0.38 | -0.242 | -0.309 | -0.416 | -0.182 | 0.478 (inactive) | -0.328 | -0.39 | 0.0477 (inactive)
C=CCN(C(=O)C1N(c2c(Cl)cccc2CO)C(=O)C2C(C(=O)O)C3C=CC21O3)C(C)(C)C (stereo not given) | -0.875 and 0.96 | 0.766 and -0.202 | 0.613 and 1.78 | 0.64 and 1.54 | -0.224 and -0.394 | -0.536 and 0.627 | -1.27 (inactive) and 1.46 (inactive) | -0.153 and 0.828 | 0.0478 and 1.11 | -0.289 (inactive) and 0.361 (inactive)
C=CCN(C(=O)C1N(CCOCCO)C(=O)C2C(C(=O)O)C3C=CC21O3)C(C)(C)C (stereo not given) | -0.186 and -0.328 | 0.0948 and -1.23 | 0.108 and 0.442 | 1.01 and 0.916 | -0.114 and 0.817 | -0.58 and -0.767 | -0.693 (inactive) and -0.523 (inactive) | -0.691 and 0.591 | 1.93 and 0.501 | 0.161 (inactive) and -0.73 (inactive)
CCN1C(=O)[C@H]2[C@H]3[C@H](O)[C@H](O)CC(=NNC(=O)OCc4ccc(OC)cc4)[C@H]3CC[C@H]2C1=O | 0.173 | -0.402 | 1.33 | 0.436 | -0.261 | 0.385 | -0.596 (inactive) | -0.236 | -0.00926 | -0.947 (inactive)
C=CCN(CCCC)C(=O)C1N(CCCCCCO)C(=O)C2C(C(=O)O)C3C=CC21O3 (stereo not given) | -0.835 and -0.441 | 0.221 and -0.0736 | -1 and -0.393 | 0.62 and 1.32 | 0.646 and -0.44 | -0.253 and -0.939 | 0.051 (inactive) and -0.617 (inactive) | 0.221 and 0.855 | -0.00969 and -0.273 | -0.59 (inactive) and -0.439 (inactive)
COC(=O)C1=C2N(Cc3ccccc3)C(C)=C(C(=O)OC)[C@@H](c3ccccc3)N2C(=O)[C@](O)(C(=O)OC)C1 | -0.104 and 1.11 | 0.387 and -1.41 | -0.102 and 0.511 | -0.397 and -0.107 | -1.16 and 0.38 | 0.574 and 0.276 | -0.0488 (inactive) and -0.394 (inactive) | -0.848 and 0.573 | 0.127 and 0.0283 | 1.83 (inactive) and -0.59 (inactive)
CC(CO)N1C(=O)[C@@H]2C3C(=O)OCCC=C[C@H]3OC23C=CCN(C(C)(C)C)C(=O)[C@@H]13 (stereo not given in full) | -0.418 and -0.461 | -0.142 and -0.791 | -1.27 and -0.487 | -0.388 and 0.885 | -0.0799 and 0.143 | -0.985 and -1.27 | -0.105 (inactive) and -0.534 (inactive) | 0.914 and -0.0183 | 0.157 and -0.365 | -0.731 (inactive) and -0.299 (inactive)
C=CCN(Cc1ccccc1)C(=O)C(c1cccs1)N(C(=O)/C=C\C(=O)O)c1c(Cl)cccc1CO (stereo not given) | -0.159 and -0.34 | 0.036 and -0.0047 | -0.876 and -0.217 | 1.21 and 1.6 | 1 and -0.538 | -0.267 and -0.148 | 0.426 (inactive) and 0.223 (inactive) | -0.917 and 0.247 | -0.871 and -0.502 | 0.351 (inactive) and -0.519 (inactive)
COC(=O)[C@@]1(Cc2ccc(OC)cc2)[C@H]2c3cc(C(=O)N(C)C)n(Cc4ccc(O)c(OC)c4)c3C[C@H]2CN1C(=O)c1ccccc1 | -0.352 and 0.46 | 0.865 and 0.215 | -0.0117 and 0.763 | 0.0138 and -1.26 | -0.475 and -2.77 | 2.46 and 2.03 | -0.0971 (inactive) and 0.395 (inactive) | 0.178 and -0.792 | -0.74 and -1.95 | 1.06 (inactive) and -1.21 (inactive)
COc1ccc(-c2ccc3c(n2)CCCN3CC(O)CN2CCCc3nc(-c4ccc(Br)cc4)ccc32)cc1 (stereo not given) | 0.261 and -0.331 | 0.163 and 0.196 | -0.0242 and 0.0285 | -2.63 and -0.767 | -0.393 and -0.48 | 0.219 and -1.61 | -0.136 (inactive) and -0.88 (inactive) | 0.553 and 0.817 | 0.0404 and -0.331 | -0.23 (inactive) and 0.169 (inactive)
C=CCN(C(=O)C(c1cccs1)N(C(=O)/C=C\C(=O)O)c1ccc(CCO)cc1)c1ccc(OC)cc1 (stereo not given) | -0.256 and 1.54 | 0.015 and -0.199 | 1.35 and 0.76 | 1 and -0.0823 | 1.2 and -0.0106 | 0.417 and 0.583 | 0.249 (inactive) and 1.26 (inactive) | 0.201 and 0.0752 | -1.07 and 1.18 | 0.307 (inactive) and 0.0568 (inactive)
C[N+](C)(C)CCCCNC(=O)[C@H]1C[C@H]2C(=O)N[C@@H](CCCC[N+](C)(C)C)C(=O)N2[C@H]1c1ccc(O)cc1 | -0.231 and -0.502 | -1.46 and 0.308 | -0.905 and -1.22 | -0.088 and -0.298 | -0.598 and -0.804 | -0.982 and -1.85 | -0.258 (inactive) and -0.841 (inactive) | 0.629 and -0.808 | -0.588 and -0.423 | -0.471 (inactive) and -0.706 (inactive)
C[C@@]1([C@@H](NC(=O)Cc2ccccc2)c2ccc(-c3ccccc3)cc2)C[C@H]1C1CCCCC1 | -2.72 and -1.23 and -1.42 | 0.765 and -0.0714 and -0.863 | -2.87 and -0.861 and -0.802 | -2.91 and -1.81 and -2 | -4.81 and -1.41 and -1.24 | -3.9 and -0.895 and 0.848 | 0.111 (inactive) and -0.332 (inactive) and -1.75 (inactive) | -0.936 and -0.586 and -0.431 | -1.71 and 0.0165 and -1.06 | -0.609 (inactive) and 3.96 (inactive) and -0.816 (inactive)

Source: PubChem BioAssay
